# Laboratory results reported in PubChem BioAssay.
# Activity calls are given as the source filed them.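 How the source made its calls, unless noted: active means viability at or under a set limit in both replicates, limit being median viability minus 3 SD (cut at about 48% in these data, passing the limit was not always enough); inconclusive means at or under the limit in just one replicate; inactive means at or above the limit in both replicates.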
# Assays:
# [1] = Her2 expression decrease, cell viability multiplex – SKBR3 breast tumor cells, AlphaScreen, ATP viability, primary screen (AID 461;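 active means Her2 level under about 52% in both replicate screens, with viability over 70% of control, limit read from the data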;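 on Her2 level: lower value means less Her2 protein in the cells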;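 on viability: percent of carrier control wells set as 100% viability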); details: SKBR3 Her2 protein level, 18-24 h, measured here: SKBR3 viability, ATP luminescence, at 10 µM
# [2] = biological target: Receptor tyrosine-protein kinase erbB-2 (Homo sapiens) (UniProt P04626); test: as above; details: 18-24 h, at 10 µM, stronger effect = lower value
# [3] = reduced viability of SK-BR-3 breast cancer cells – cell-based, 24 h, human, pilot screen (AID 572;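 active means viability at or below 10% of carrier control in both of two separate runs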;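 further: compound exposure lasted between 18 and 24 h rather than exactly 24 h; 100% = carrier-treated control wells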); details: SK-BR-3 viability, CellTiter-Glo luminescence, at 10 µM, stronger effect = lower value
# [4] = HUVEC growth inhibition – cell-based, human, primary screen (AID 575;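 active means viability at or below 30% in both replicate assays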;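 further: 100% = median of untreated cell wells with 0.1% DMSO on each plate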); details: HUVEC proliferation, CellTiter-Glo luminescence, 72 h; at 10 µM; stronger effect = lower value
# [5] = H69AR cell proliferation blockers – human, duplicate replicates, primary screen (AID 580); details: H69AR lung tumor cells viability, ATP luminescence, 72 h; at 10 µM; stronger effect = lower value;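 further: 100% = mean luminescence of untreated wells and 0% = no signal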
# [6] = MRP1 drug-resistance reversers in H69AR cells – cell-based, doxorubicin co-treatment, pilot screen (AID 601;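 active means viability loss from added drug above about 55%, and viability with drug at most 40%, in both replicates, limit read from the data, passing the limit was not always enough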); details: CellTiter-Glo, 72 h, at 10 µM; for differential viability (reversal): stronger effect = higher value
# [7] = yeast transport mutant growth inhibition pilot in 384-well plates, post-Golgi transport modulator project (AID 636; in the data active means inhibition above about 31%); details: absorbance 615 nm, about 18 h, stronger effect = higher value
# [8] = growth suppression of yeast trafficking mutant, preliminary HTS, modulators of trafficking downstream of Golgi apparatus project, 1536-format plate, OD 615 nm (AID 637; in the data active means inhibition above about 30%); details: yeast transport mutant growth, absorbance 615 nm, 18 h; stronger effect = higher value
# [9] = H69AR cells + 2 uM doxorubicin, measured here: viability with 2 uM doxorubicin, stronger effect = lower value
# [10] = H69AR cells, compound alone cytotoxicity
# Sequence of Receptor tyrosine-protein kinase erbB-2 (Homo sapiens) (P04626 whole entry, looked up): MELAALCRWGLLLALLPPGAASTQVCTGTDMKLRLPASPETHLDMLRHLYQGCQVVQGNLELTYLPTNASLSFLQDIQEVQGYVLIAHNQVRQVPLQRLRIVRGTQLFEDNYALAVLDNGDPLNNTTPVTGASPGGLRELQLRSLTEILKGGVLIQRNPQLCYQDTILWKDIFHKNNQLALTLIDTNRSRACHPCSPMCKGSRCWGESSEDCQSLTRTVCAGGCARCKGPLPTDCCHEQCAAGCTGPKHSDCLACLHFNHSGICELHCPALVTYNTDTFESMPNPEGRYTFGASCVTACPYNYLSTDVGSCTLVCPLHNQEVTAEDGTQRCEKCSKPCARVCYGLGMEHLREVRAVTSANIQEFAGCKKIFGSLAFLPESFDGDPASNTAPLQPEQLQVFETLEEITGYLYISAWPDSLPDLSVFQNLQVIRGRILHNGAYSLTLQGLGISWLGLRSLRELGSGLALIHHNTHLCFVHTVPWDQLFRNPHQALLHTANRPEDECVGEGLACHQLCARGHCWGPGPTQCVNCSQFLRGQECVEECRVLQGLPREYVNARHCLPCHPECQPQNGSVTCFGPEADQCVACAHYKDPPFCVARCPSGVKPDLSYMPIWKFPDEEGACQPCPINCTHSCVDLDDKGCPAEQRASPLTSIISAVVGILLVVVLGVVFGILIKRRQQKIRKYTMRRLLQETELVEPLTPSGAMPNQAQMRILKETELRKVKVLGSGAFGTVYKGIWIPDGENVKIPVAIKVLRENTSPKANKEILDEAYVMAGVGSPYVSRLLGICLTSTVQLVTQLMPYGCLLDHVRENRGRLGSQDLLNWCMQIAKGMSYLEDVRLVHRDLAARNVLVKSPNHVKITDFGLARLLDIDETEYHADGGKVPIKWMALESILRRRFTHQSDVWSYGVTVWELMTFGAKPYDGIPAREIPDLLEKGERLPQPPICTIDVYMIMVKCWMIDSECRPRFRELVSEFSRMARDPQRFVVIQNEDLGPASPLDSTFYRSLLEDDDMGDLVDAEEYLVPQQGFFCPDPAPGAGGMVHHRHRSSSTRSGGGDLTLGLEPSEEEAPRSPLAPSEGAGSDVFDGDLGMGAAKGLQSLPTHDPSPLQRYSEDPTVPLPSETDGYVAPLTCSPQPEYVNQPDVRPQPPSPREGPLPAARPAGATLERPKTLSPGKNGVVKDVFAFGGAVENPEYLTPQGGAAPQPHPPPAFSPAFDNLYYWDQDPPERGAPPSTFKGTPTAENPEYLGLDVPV
SMILES,viability [1] [%],Her2 level [2],viability [3],viability [4],viability [5],differential viability (reversal) ([6]; H69AR cells + 2 uM doxorubicin),"viability [6, 9] [%]","viability [6, 10] [%]",inhibition [7],inhibition [8]
CC(C)Cc1n[nH]c(=O)[nH]1,118,115% (inactive),118% (inactive),93.9% (inactive),98.4% (inactive),9.75% (inactive),88.7,98.4,-6.93% (inactive),-9.84% (inactive)
CCC(C)(C(=O)NC1CCCC1)N(Cc1cccs1)C(=O)Cc1cccs1 (stereo not given),122,93% (inactive),122% (inactive),103% (inactive),96.8% (inactive),15.6% (inactive),81.3,96.8,-7.53% (inactive),-0.63% (inactive)
COc1ccc(CC(=O)Nc2ccc(OC)c(NC(=O)c3ccco3)c2)cc1,91,106% (inactive),91% (inactive),85.8% (inactive),81.9% (inactive),-9.55% (inactive),91.5,81.9,4% (inactive),-2.38% (inactive)
O=C(CN1CCN(c2nc(-c3ccccc3)cs2)CC1)Nc1ccc2c(c1)OCO2,90.5,99% (inactive),90.5% (inactive),89.9% (inactive),101% (inactive),5.71% (inactive),95.5,101,-3.87% (inactive),-7.1% (inactive)
O=C(CN(Cc1ccco1)C(=O)c1cc(=O)[nH]c2ccccc12)Nc1ccccc1Br,97,79.5% (inactive),97% (inactive),98.2% (inactive),83.1% (inactive),9.09% (inactive),74,83.1,-4.4% (inactive),-0.33% (inactive)
O=C1c2ccccc2C(Nc2ccc3c(c2)OCCO3)N1Cc1ccco1 (stereo not given),106,112% (inactive),106% (inactive),87.7% (inactive),80.7% (inactive),-22.6% (inactive),103,80.7,4.23% (inactive),-1.5% (inactive)
COc1ccc(S(=O)(=O)Cc2ccc(C(=O)N3CCN(Cc4ccccc4)CC3)o2)cc1,86.5,102% (inactive),86.5% (inactive),95% (inactive),84.9% (inactive),-0.78% (inactive),85.6,84.9,-1.41% (inactive),0.5% (inactive)
O=C(NC1CCCCC1)N(Cc1ccc(F)cc1)Cc1nc2ccccc2c(=O)[nH]1,98.5,80% (inactive),98.5% (inactive),78.2% (inactive),100% (inactive),7.63% (inactive),92.4,100,-5.66% (inactive),-1.83% (inactive)
O=C(Cn1c(NCCO)nc2ccccc21)c1ccccc1,100,100% (inactive),100% (inactive),99.6% (inactive),104% (inactive),3.85% (inactive),101,104,-2.16% (inactive),2.7% (inactive)
CCOC(=O)c1c(C)n(C)c2ccc(O)c(S(=O)(=O)c3ccccc3)c12,91.5,80.5% (inactive),91.5% (inactive),103% (inactive),87.9% (inactive),-1.07% (inactive),88.9,87.9,-6.4% (inactive),-1.31% (inactive)
CCOC(=O)c1cccc(NC(=O)CSc2nc3cccnc3n2C)c1,86.5,94.5% (inactive),86.5% (inactive),71.4% (inactive),93.2% (inactive),-1.5% (inactive),94.7,93.2,-5.14% (inactive),1.8% (inactive)
CCOC(=O)c1cc(-c2nnc(-c3ccc(Oc4ccccc4)cc3)o2)c(C)nc1C,85,88% (inactive),85% (inactive),80.5% (inactive),102% (inactive),16.7% (inactive),85.7,102,-1.6% (inactive),-0.16% (inactive)
CCN1CCN(C(=O)c2cc3c(=O)n(C)c4ccccc4c3n2C)CC1,110,94% (inactive),110% (inactive),88.2% (inactive),77.6% (inactive),-9.27% (inactive),86.9,77.6,0.4% (inactive),-1.33% (inactive)
COC(=O)c1cn(-c2ccccc2)nc1C(=O)OC,93.5,89.5% (inactive),93.5% (inactive),91% (inactive),97.8% (inactive),10.9% (inactive),86.9,97.8,-4.8% (inactive),-1.97% (inactive)
